# According to PubChem BioAssay:
# Active and inactive are the calls of the source.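 The calls were made as follows, unless noted: active = fluorescence slope after compound addition differing from the mean of all screened samples at 99.7% confidence, in either direction; inactive = the rest.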
# Assays:
# [1] = inhibitors of TNFa-induced NFkB p65 translocation, primary screen, imaging, HUVEC, MLSMR starter and 10KST1 sets (AID 438;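 active = inhibition above 20% together with a positive visual image hit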;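 also: compound added about 3h40 before a 20 min TNFalpha stimulation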;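 as to inhibition: signal is the nuclear over cytoplasmic p65 intensity ratio per well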); settings: HUVEC TNFa-induced p65 nuclear translocation; cell count: measured here: nuclei count (cytotoxicity indicator), at 2.08 µM; inhibition: at 2 µM, stronger effect = higher value, 0% TNFa-plus-vehicle, 100% no-TNFa wells
# [2] = reduction of polyQ htt aggregates in cells – imaging, exon1htt(103Q)mCFP cells, high-content imaging, primary screen (AID 483;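 active = visual image review flags a hit and inhibition of aggregation exceeds 20%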;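 also: compound exposure lasted 3 days before fixation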;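 as to nuclei count: percent of the per-plate median nuclei count of sample wells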); settings: exon1htt(103Q)mCFP cell line, aggregate imaging, at 2 µM; inhibition of aggregation: stronger effect = higher value; nuclei count: measured here: cell count, toxicity
# [3] = endothelial E-selectin expression blockers – imaging, HUVEC, immunofluorescence, MLSMR starter and 10KST1 sets, primary screen (AID 487;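 active = visually confirmed hit in the image check and inhibition above 20%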;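 as to inhibition: signal is fraction of cell area covered by stained E-selectin grains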;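 as to nuclei count: 100% = median nuclei count of all wells on the same plate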); settings: HUVEC TNFalpha-induced E-selectin immunofluorescence imaging, at 2 µM; inhibition: stronger effect = higher value; nuclei count: measured here: cell number, toxicity
# [4] = molecular target: Voltage-gated potassium channel subunit beta-2 (Rattus norvegicus) (UniProt P62483); test: inhibitors of rat Kvbeta2 reductase activity – biochemical, NADPH fluorescence, primary screen (AID 622;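 active = fluorescence slope higher than the sample average by over 3 SD, cut at about -0.22 in these data, passing the limit was not always enough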;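 also: slope of raw intensity against log time taken from 70 to 1610 s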); settings: recombinant KvBeta, 4-cyanobenzaldehyde reduction, at 10 µM, stronger effect = higher value
# Chain of Voltage-gated potassium channel subunit beta-2 (Rattus norvegicus) (P62483 whole entry, looked up): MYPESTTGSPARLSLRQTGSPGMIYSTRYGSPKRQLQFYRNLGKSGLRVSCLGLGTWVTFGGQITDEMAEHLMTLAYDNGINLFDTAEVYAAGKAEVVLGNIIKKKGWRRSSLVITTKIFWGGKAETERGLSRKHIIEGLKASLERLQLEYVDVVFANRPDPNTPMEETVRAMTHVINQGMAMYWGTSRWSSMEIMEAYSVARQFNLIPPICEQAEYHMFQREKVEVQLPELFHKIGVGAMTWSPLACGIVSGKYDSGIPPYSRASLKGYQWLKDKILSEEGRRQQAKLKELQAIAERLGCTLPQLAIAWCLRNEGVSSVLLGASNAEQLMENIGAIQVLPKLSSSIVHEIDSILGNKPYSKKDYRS
# [5] = molecular target: Voltage-gated potassium channel subunit beta-2 (Rattus norvegicus) (UniProt P62483); test: enhancers of rat Kvbeta2 NADPH turnover – biochemical, NADPH fluorescence, primary screen (AID 623;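 active = NADPH fluorescence slope more negative than the mean of all samples by about 3 SD, 99.7% confidence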;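 also: fluorescence intensity change per second fitted from 20 to 320 s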); settings: Recombinant KvBeta, NADPH fluorescence decrease slope, 10 min; at 10 µM; stronger effect = lower value
# [6] = molecular target: Alpha-2C adrenergic receptor (Homo sapiens) (UniProt P18825); test: compounds altering alpha2C-coupled GIRK flux – cell-based, HEK293 alpha2C/GIRK1/2, thallium flux, primary screen (AID 624); settings: thallium flux BTC fluorescence, at 10 µM, actives lie on both sides;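 also: slope of fluorescence ratio to pre-addition baseline per second over 15 to 24 s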
# Chain of Alpha-2C adrenergic receptor (Homo sapiens) (P18825 whole entry, looked up): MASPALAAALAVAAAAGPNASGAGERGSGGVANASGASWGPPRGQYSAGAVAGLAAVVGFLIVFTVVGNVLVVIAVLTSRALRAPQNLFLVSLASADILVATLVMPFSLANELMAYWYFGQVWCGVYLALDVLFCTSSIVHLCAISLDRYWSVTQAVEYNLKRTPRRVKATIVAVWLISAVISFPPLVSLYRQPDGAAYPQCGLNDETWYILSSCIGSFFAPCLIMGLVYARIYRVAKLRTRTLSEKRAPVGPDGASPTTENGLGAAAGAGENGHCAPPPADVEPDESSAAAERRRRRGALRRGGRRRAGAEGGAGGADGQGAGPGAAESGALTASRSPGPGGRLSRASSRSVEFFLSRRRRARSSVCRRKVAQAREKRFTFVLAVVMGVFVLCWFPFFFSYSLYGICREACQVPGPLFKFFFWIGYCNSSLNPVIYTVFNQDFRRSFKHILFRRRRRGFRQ
# [7] = blockers of RIG-like receptor reporter activation – cell-based, Sendai virus stimulus, luciferase, 10K MLSCN set, TLR/RLR signaling modifier project, primary screen (AID 602276;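 active = inhibition at or above 50% at 10 µM; inactive = inhibition below 50%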;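 also: firefly luciferase from ISG56 promoter only with Renilla not read in this screen; 0% = Sendai virus plus DMSO and 100% = medium plus DMSO without virus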); settings: HEK293 RL24 IRF3 luciferase reporter, at 10 µM, stronger effect = higher value
# [8] = TLR3 IRF3 reporter activation blockers – cell-based, poly I:C stimulus, luciferase, 10K MLSCN set, primary screen (AID 602277;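 active = inhibition of the reporter signal at or above 50%; inactive = inhibition below 50%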); settings: HEK293-TLR3 RL24 IRF3 luciferase reporter, at 10 µM, stronger effect = higher value
SMILES,cell count [1],inhibition [1],inhibition of aggregation [2],nuclei count [2],inhibition [3],nuclei count [3],fluorescence slope [4],NADPH fluorescence slope [5],slope [6],inhibition [7],inhibition [8]
O=C1CC(c2ccc(F)c(Br)c2)C2=C(CCCC2=O)N1 (configuration not stated),334,-6.7% (inactive),-9.9% (inactive),113%,-63% (inactive),108%,-0.327 (inactive),4e-06 (inactive),0.00275 (inactive),-0.311% (inactive),26.9% (inactive)
CCc1cc(=O)oc2cc(OC(C)=O)cc(OC(C)=O)c12,602,-6% (inactive),12.3% (inactive),104%,19.2% (inactive),97.5%,-0.0715 (active),2.1e-05 (inactive),0.00397 (inactive),11.6% (inactive),14% (inactive)
CC1CCCCC1NC(=O)CN1CCN(Cc2ccccc2Cl)C1=O (configuration not stated),667,-0.2% (inactive),10.7% (inactive),64.8%,-22.2% (inactive),98.9%,-0.455 (inactive),-6.3e-05 (inactive),0.00454 (inactive),10.1% (inactive),20.3% (inactive)
Cc1nn(CC(O)Cn2c3c(c4ccccc42)CCN(C)C3=O)c(C)c1Br (configuration not stated),363,-4.7% (inactive),10.5% (inactive),101%,45.5% (inactive),75.2%,-0.427 (inactive),-3e-05 (inactive),0.00532 (inactive),21.6% (inactive),21.9% (inactive)
CCC(Oc1ccccc1)C(=O)Nc1ccccc1OC (configuration not stated),352,9.2% (inactive),-9.3% (inactive),106%,-33.3% (inactive),109%,-0.487 (inactive),-1.9e-05 (inactive),0.00497 (inactive),0.598% (inactive),19.3% (inactive)
Cc1nc2sc(C(c3ccc(Br)cc3)N3CC(C)OC(C)C3)c(O)n2n1 (configuration not stated),260,-5.4% (inactive),-0.8% (inactive),106%,-6.9% (inactive),114%,-0.437 (inactive),-6.3e-05 (inactive),0.00564 (inactive),4.21% (inactive),17.4% (inactive)
CCCC(=O)C1=C(N(C)c2ccccc2)CC(C)(C)C(C(=O)OC)C1=O (configuration not stated),429,-0.3% (inactive),3.6% (inactive),92.5%,-8.2% (inactive),121%,-0.445 (inactive),-7.2e-06 (inactive),0.00268 (inactive),9.63% (inactive),33.4% (inactive)
